From PubChem BioAssay

Test: yeast transport mutant growth inhibition pilot in 384-well plates, post-Golgi transport modulator project (AID 636)
Settings: absorbance 615 nm, about 18 h, stronger effect = higher value

inhibition, inactive:
CCCCC(=O)NCCc1cc2c(C)ccc(C)c2[nH]c1=O -5.07%, CN1CCN(C2=C(Cl)C(=O)N(c3cccc(Cl)c3)C2=O)CC1 0.26%, Cc1ccc(Cn2c(=O)c3ccccc3n3c(CCC(=O)O)nnc23)cc1 -5.07%, COc1cc(/C=N/n2cnnc2)ccc1OCC(=O)N1CCOCC1 -0.9%, CCC(C)C(=O)Nc1nc2c(s1)C(=O)CC(C)(C)C2 (stereo not given) -6.27%, O=C(C(Cc1ccccc1)n1cccc1)N1CCCCCC1 (stereo not given) -0.13%, Cc1ccc(NC(=O)c2cc(-c3ccc(C)o3)nc3ccccc23)nc1 -7.43%, Cc1cccc(-n2ncc3c(NCCCn4ccnc4)ncnc32)c1 2.13%, Cc1ccc(CNC(=O)C2CCCN(S(=O)(=O)c3cnc[nH]3)C2)cc1 (stereo not given) -2.13%, CCCN1CCN(CCCNC(=O)Cn2ncc3c4ccccc4n(C)c3c2=O)CC1 0.9%, CN(C)c1cc(NC(=O)CN2CCOCC2)c2ccccc2n1 -5.47%, CN(C)S(=O)(=O)c1ccc2c(c1)c(=O)c(C(=O)NCCCN1CCCCCC1)cn2C -1.03%, CC(C)c1ccc(C(O)c2cnc(C(C)C)n2C)cc1 (stereo not given) -4.13%, CCN(CC)C(=O)c1ccc(CS(=O)(=O)c2ccc(OC)cc2)o1 1.54%, COc1ccc2c(c1)CCc1cc(C(=O)N3CCN(c4ccc(N5CCOCC5)nn4)CC3)sc1-2 -3.08%, COc1ccc(-c2[nH]c(-c3cccc(OC)c3)nc2SCC(=O)NCc2ccco2)cc1 -2.67%, CCSc1nnc(N2C(=O)CC(c3ccsc3)C3=C2CC(C)(C)CC3=O)s1 (stereo not given) -6.67%, CC1=C(C(=O)Nc2cccnc2)C(c2ccc(C(C)C)cc2)n2ncnc2N1 (stereo not given) -2.13%, CCCCN=CC1=C(O)C(C(=O)OC)C(C)(C)CC1=O (stereo not given) 1.03%, O=C1c2ccccc2C(Nc2cccnc2)N1Cc1ccccc1Cl (stereo not given) -3.2%, CC(=O)NC(CCS(C)(=O)=O)C(=O)Nc1cccc(C)c1 (stereo not given) 1.87%, Cc1ccc(N2CCN(S(=O)(=O)N(C)C)CC2)c(C)c1 1.73%, CCOc1ccc(NC(=O)CCN2CCN(c3ccccc3)CC2)cc1 -0.9%, CCOC(=O)C1=C(C)Nc2nnnn2C1c1ccc(OC)c(Br)c1 (stereo not given) 5.07%, CC(C)c1nnc(NC(=O)Cc2cccs2)s1 -2.53%, Cc1ccnc(NC(=O)C2CCC(CNc3c(N4CCCC4)c(=O)c3=O)CC2)c1 (stereo not given) -0.64%, CCN(CCCNS(=O)(=O)c1ccc2c(c1)oc(=O)n2C)c1cccc(C)c1 -0.38%, O=C(NCC1CCCO1)C1CCN(S(=O)(=O)c2cccc3cccnc23)CC1 (stereo not given) -2.53%, CCn1c(C(=O)N2CCC(C(=O)N3CCN(c4ccccn4)CC3)CC2)cc2sccc21 -2.8%, O=C(O)COc1ccc(S(=O)(=O)NCCc2ccccc2)cc1 -6.4%, CCOC(=O)N1CCN(C(=O)c2ccc(CS(=O)(=O)c3c(Cl)cccc3Cl)o2)CC1 -3.07%, CNC(=O)c1ccsc1NC(=O)c1ccccc1 -4.8%, CSc1nc2ccccc2c(=O)n1N -3.78%, CCN1CCN(C(c2cccs2)C(C)NC(=O)c2ccccc2)CC1 (stereo not given) -0.26%, CC(Sc1nc(-c2ccccc2)cc(C(F)(F)F)n1)C(=O)N1CCCC1 (stereo not given) -4.13%, CCOc1cccc(-c2nnc3n2N=C(c2cc(OC)ccc2OC)CS3)c1 -5.87%, COc1cc(NC(=O)C2CCCN2S(=O)(=O)c2cccc3cccnc23)cc(OC)c1OC (stereo not given) -1.67%, CCOC(=O)c1ccc(-n2c(C)nc3c(cnn3-c3ccccc3C)c2=O)cc1 -0.8%, O=C(Nc1c(C(=O)NCc2ccco2)cnn1-c1ccccc1)c1ccc(F)cc1 -0.26%, O=C(NCCC1=CCCCC1)C1CCN(S(=O)(=O)c2cccc3cccnc23)CC1 -2.27%

Test: growth suppression of yeast trafficking mutant, preliminary HTS, modulators of trafficking downstream of Golgi apparatus project, 1536-format plate, OD 615 nm (AID 637; in the data active = inhibition above about 30%)
Settings: yeast transport mutant growth, absorbance 615 nm, 18 h; stronger effect = higher value

inhibition, inactive:
CCCCC(=O)NCCc1cc2c(C)ccc(C)c2[nH]c1=O 1.67%, CN1CCN(C2=C(Cl)C(=O)N(c3cccc(Cl)c3)C2=O)CC1 5.67%, Cc1ccc(Cn2c(=O)c3ccccc3n3c(CCC(=O)O)nnc23)cc1 0.33%, COc1cc(/C=N/n2cnnc2)ccc1OCC(=O)N1CCOCC1 -1.17%, CCC(C)C(=O)Nc1nc2c(s1)C(=O)CC(C)(C)C2 (stereo not given) -0.67%, O=C(C(Cc1ccccc1)n1cccc1)N1CCCCCC1 (stereo not given) -6.89%, Cc1ccc(NC(=O)c2cc(-c3ccc(C)o3)nc3ccccc23)nc1 -0.82%, Cc1cccc(-n2ncc3c(NCCCn4ccnc4)ncnc32)c1 -3.67%, Cc1ccc(CNC(=O)C2CCCN(S(=O)(=O)c3cnc[nH]3)C2)cc1 (stereo not given) -3.61%, CCCN1CCN(CCCNC(=O)Cn2ncc3c4ccccc4n(C)c3c2=O)CC1 5.17%, CN(C)c1cc(NC(=O)CN2CCOCC2)c2ccccc2n1 7.17%, CN(C)S(=O)(=O)c1ccc2c(c1)c(=O)c(C(=O)NCCCN1CCCCCC1)cn2C -7.83%, CC(C)c1ccc(C(O)c2cnc(C(C)C)n2C)cc1 (stereo not given) 2.5%, CCN(CC)C(=O)c1ccc(CS(=O)(=O)c2ccc(OC)cc2)o1 -6%, COc1ccc2c(c1)CCc1cc(C(=O)N3CCN(c4ccc(N5CCOCC5)nn4)CC3)sc1-2 0.33%, COc1ccc(-c2[nH]c(-c3cccc(OC)c3)nc2SCC(=O)NCc2ccco2)cc1 -0.33%, CCSc1nnc(N2C(=O)CC(c3ccsc3)C3=C2CC(C)(C)CC3=O)s1 (stereo not given) 9.5%, CC1=C(C(=O)Nc2cccnc2)C(c2ccc(C(C)C)cc2)n2ncnc2N1 (stereo not given) -2.83%, CCCCN=CC1=C(O)C(C(=O)OC)C(C)(C)CC1=O (stereo not given) 25.8%, O=C1c2ccccc2C(Nc2cccnc2)N1Cc1ccccc1Cl (stereo not given) -3.5%, CC(=O)NC(CCS(C)(=O)=O)C(=O)Nc1cccc(C)c1 (stereo not given) 1.83%, Cc1ccc(N2CCN(S(=O)(=O)N(C)C)CC2)c(C)c1 1.17%, CCOc1ccc(NC(=O)CCN2CCN(c3ccccc3)CC2)cc1 3.17%, CCOC(=O)C1=C(C)Nc2nnnn2C1c1ccc(OC)c(Br)c1 (stereo not given) 14.8%, CC(C)c1nnc(NC(=O)Cc2cccs2)s1 1.48%, Cc1ccnc(NC(=O)C2CCC(CNc3c(N4CCCC4)c(=O)c3=O)CC2)c1 (stereo not given) -3.83%, CCN(CCCNS(=O)(=O)c1ccc2c(c1)oc(=O)n2C)c1cccc(C)c1 1.33%, O=C(NCC1CCCO1)C1CCN(S(=O)(=O)c2cccc3cccnc23)CC1 (stereo not given) -2.13%, CCn1c(C(=O)N2CCC(C(=O)N3CCN(c4ccccn4)CC3)CC2)cc2sccc21 -3.5%, O=C(O)COc1ccc(S(=O)(=O)NCCc2ccccc2)cc1 2.62%, CCOC(=O)N1CCN(C(=O)c2ccc(CS(=O)(=O)c3c(Cl)cccc3Cl)o2)CC1 -3.33%, CNC(=O)c1ccsc1NC(=O)c1ccccc1 -3.5%, CSc1nc2ccccc2c(=O)n1N -1.48%, CCN1CCN(C(c2cccs2)C(C)NC(=O)c2ccccc2)CC1 (stereo not given) 4%, CC(Sc1nc(-c2ccccc2)cc(C(F)(F)F)n1)C(=O)N1CCCC1 (stereo not given) -3.61%, CCOc1cccc(-c2nnc3n2N=C(c2cc(OC)ccc2OC)CS3)c1 1.75%, COc1cc(NC(=O)C2CCCN2S(=O)(=O)c2cccc3cccnc23)cc(OC)c1OC (stereo not given) 1.5%, CCOC(=O)c1ccc(-n2c(C)nc3c(cnn3-c3ccccc3C)c2=O)cc1 -3.93%, O=C(Nc1c(C(=O)NCc2ccco2)cnn1-c1ccccc1)c1ccc(F)cc1 -6%, O=C(NCCC1=CCCCC1)C1CCN(S(=O)(=O)c2cccc3cccnc23)CC1 -0.82%
